Measured values taken from the supplement of paper PMC10849652.
Targets with a hit are over-represented here; the source holds about 7,900 in all. About 0.6% of all pairs of compound and target were hits. Values without a mark were called inactive.

What was measured:
Test in all cases: log2 fold change, soluble protein after heating vs DMSO (PISA); higher = thermal stabilisation; K562 cells, 10 uM, 30 min; active = over 0.2 and 3.5 SD of the protein, either way, in both replicates (recomputed)
IRAK-1-4 Inhibitor I = compound: C1COCCN1CCN2C3=CC=CC=C3N=C2NC(=O)C4=CC(=CC=C4)[N+](=O)[O-] [IRAK-1-4 Inhibitor I]
Method in brief: (§1)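 Aliquots of K562 cells (2×10^6 cells/mL) treated with 10 μM compound for 30 min were heated for 3 min over 48°C-58°C. After pooling and extraction in PBS with 0.5% NP-40 at 4°C, soluble protein from a 21,000xg, 90 min spin was quantified by TMTpro 16plex LC-MS/MS with channel sums equalised. Thermal stability is expressed against control samples, from duplicates, as a log2 fold change.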

ibrutinib = compound: C=CC(=O)N1CCC[C@@H](n2nc(-c3ccc(Oc4ccccc4)cc3)c3c(N)ncnc32)C1 [ibrutinib]
Method in brief: as §1

[1] = compound: CC(=O)c1cnc2ccc(-c3cc(Cl)c(O)c(Cl)c3)nc2c1N[C@H]1CC[C@H](CN(C)C)CC1
Method in brief: as §1

ralimetinib = compound: CC(C)(C)Cn1c(N)nc2ccc(-c3[nH]c(C(C)(C)C)nc3-c3ccc(F)cc3)nc21 [ralimetinib]
Method in brief: as §1

[2] = compound: CC(C)(O)CC(=O)NCCn1ccc2ncnc(Nc3ccc(Oc4cccc(C(F)(F)F)c4)c(Cl)c3)c21
Method in brief: as §1

[3] = compound: CC(C)C1=C2N=C(C=C(N2N=C1)NCC3=CC=CC=C3)NCCCCCCN
Method in brief: as §1

[4] = compound: CC(C)C[C@@H](C=O)NC(=O)[C@H](CC(C)C)NC(=O)[C@H](CC(C)C)NC(=O)OCc1ccccc1
Method in brief: as §1

pinometostat = compound: CC(C)N(C[C@H]1O[C@@H](n2cnc3c(N)ncnc32)[C@H](O)[C@@H]1O)[C@H]1C[C@@H](CCc2nc3cc(C(C)(C)C)ccc3[nH]2)C1 [pinometostat]
Method in brief: as §1

[5] = compound: CC1=C(C(CC(=O)N1)C2=CC=C(C=C2)C(F)(F)F)C(=O)NC3=C(C=C4C(=C3)C=NN4)F
Method in brief: as §1

[6] = compound: CC1=C(C2=C(C=C1)C(=O)C3=CC=CC=C3N2CCCN)C
Method in brief: as §1

[7] = compound: CC1=C(C=C(C=C1)NC(=O)C2=CC(=CC=C2)C(C)(C)C#N)NC3=CC4=C(C=C3)N=CN(C4=O)C
Method in brief: as §1

[8] = compound: CC1=C(C=C(C=C1)NC(=O)C2=CC(=CC=C2)N(C)C)NC(=O)C3=CC=C(C=C3)O
Method in brief: as §1

[9] = compound: CC1=CC=C(C=C1)SC2=C3C=C(SC3=CN=C2)C(=O)N
Method in brief: as §1

[10] = compound: CC1=NC(=CC=C1)C2=C(N=C(N2)C(C)(C)C)C3=CC4=NC=CN=C4C=C3
Method in brief: as §1

Nexturastat A = compound: CCCCN(Cc1ccc(C(=O)NO)cc1)C(=O)Nc1ccccc1 [Nexturastat A]
Method in brief: as §1

vemurafenib = compound: CCCS(=O)(=O)Nc1ccc(F)c(C(=O)c2c[nH]c3ncc(-c4ccc(Cl)cc4)cc23)c1F [vemurafenib]
Method in brief: as §1

[11] = compound: CCCS(=O)(=O)Nc1ccc(F)c(C(=O)c2c[nH]c3ncc(Cl)cc23)c1F
Method in brief: as §1

[12] = compound: CCCc1cc(C)[nH]c(=O)c1CNC(=O)c1cc(-c2ccnc(N3CCN(C)CC3)c2)cc2c1cnn2C(C)C
Method in brief: as §1

givinostat = compound: CCN(CC)Cc1ccc2cc(COC(=O)Nc3ccc(C(=O)NO)cc3)ccc2c1 [givinostat]
Method in brief: as §1

barasertib = compound: CCN(CCCOc1ccc2c(Nc3cc(CC(=O)Nc4cccc(F)c4)[nH]n3)ncnc2c1)CCOP(=O)(O)O [barasertib]
Method in brief: as §1

UniProt Q7Z4V5, sequence (Q7Z4V5 whole entry, looked up): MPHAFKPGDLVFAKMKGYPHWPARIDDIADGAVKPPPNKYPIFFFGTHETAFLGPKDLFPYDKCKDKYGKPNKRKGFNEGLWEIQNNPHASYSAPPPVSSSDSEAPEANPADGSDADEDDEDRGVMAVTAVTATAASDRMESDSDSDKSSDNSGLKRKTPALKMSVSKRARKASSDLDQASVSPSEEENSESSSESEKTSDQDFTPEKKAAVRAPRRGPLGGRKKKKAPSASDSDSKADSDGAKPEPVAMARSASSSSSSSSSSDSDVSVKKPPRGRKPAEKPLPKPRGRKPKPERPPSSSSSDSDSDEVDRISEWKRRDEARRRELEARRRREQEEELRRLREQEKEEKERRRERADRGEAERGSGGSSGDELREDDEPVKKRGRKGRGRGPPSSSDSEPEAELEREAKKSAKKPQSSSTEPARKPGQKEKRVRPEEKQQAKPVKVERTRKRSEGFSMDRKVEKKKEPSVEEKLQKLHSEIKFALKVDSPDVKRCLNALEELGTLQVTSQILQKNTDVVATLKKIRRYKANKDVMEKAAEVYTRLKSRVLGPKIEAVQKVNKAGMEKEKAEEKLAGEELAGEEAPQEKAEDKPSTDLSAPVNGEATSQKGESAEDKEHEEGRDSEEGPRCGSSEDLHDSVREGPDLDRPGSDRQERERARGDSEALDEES
UniProt Q9Y5Q8, sequence (Q9Y5Q8 whole entry, looked up): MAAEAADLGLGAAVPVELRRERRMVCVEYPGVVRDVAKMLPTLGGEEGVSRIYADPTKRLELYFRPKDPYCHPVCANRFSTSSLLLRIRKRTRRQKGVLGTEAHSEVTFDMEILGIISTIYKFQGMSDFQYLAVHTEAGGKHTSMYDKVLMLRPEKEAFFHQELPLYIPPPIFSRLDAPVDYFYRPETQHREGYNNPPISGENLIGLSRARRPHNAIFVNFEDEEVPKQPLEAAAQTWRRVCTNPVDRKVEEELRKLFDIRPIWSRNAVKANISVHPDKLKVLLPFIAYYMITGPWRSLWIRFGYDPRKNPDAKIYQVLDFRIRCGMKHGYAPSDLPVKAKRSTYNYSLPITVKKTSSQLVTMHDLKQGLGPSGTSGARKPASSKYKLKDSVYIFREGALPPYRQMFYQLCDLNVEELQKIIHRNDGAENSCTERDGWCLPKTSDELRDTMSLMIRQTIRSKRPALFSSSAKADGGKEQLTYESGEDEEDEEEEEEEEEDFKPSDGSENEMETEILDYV
UniProt Q02790, sequence (Q02790 whole entry, looked up): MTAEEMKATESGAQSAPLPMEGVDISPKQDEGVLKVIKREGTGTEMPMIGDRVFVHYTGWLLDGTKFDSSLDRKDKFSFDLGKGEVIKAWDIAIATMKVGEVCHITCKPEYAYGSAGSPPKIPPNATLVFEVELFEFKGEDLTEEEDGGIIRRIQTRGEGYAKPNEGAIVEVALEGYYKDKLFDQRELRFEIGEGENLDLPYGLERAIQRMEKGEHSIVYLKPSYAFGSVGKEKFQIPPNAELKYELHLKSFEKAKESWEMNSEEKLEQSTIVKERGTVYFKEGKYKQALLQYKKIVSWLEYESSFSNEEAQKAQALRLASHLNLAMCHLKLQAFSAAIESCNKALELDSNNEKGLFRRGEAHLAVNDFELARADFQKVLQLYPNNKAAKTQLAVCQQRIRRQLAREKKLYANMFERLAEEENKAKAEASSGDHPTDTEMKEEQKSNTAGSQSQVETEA
UniProt O00458, sequence (O00458 whole entry, looked up): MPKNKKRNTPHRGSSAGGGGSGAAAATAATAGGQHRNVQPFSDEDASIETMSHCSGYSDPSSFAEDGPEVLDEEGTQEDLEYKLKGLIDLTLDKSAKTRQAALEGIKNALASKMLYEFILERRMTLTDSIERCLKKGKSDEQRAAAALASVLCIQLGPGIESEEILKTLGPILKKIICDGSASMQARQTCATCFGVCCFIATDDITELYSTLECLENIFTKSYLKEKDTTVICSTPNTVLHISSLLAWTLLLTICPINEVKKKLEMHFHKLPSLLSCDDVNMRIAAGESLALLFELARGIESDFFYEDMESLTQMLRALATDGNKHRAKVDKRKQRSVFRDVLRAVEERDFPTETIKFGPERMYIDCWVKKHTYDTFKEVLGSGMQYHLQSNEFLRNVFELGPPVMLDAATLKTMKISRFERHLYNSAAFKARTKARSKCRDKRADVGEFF
UniProt P08236, sequence (P08236 whole entry, looked up): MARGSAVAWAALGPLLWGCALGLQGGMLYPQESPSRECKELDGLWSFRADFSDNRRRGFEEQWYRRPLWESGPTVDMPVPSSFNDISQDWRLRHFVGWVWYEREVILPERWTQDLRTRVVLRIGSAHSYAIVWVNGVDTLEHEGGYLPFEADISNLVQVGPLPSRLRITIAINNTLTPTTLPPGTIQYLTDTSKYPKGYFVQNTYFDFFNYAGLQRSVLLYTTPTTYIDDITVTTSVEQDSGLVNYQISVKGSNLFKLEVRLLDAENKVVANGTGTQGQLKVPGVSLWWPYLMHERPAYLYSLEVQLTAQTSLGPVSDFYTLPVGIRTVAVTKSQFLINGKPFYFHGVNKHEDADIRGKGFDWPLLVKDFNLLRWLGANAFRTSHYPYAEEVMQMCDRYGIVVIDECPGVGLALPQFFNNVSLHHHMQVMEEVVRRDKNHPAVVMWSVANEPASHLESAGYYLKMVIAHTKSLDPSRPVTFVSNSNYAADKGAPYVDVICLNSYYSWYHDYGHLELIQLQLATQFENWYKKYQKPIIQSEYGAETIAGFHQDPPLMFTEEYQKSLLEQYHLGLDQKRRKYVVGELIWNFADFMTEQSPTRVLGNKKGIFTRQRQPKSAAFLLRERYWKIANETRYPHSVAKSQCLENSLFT
UniProt P69905, sequence (P69905 whole entry, looked up): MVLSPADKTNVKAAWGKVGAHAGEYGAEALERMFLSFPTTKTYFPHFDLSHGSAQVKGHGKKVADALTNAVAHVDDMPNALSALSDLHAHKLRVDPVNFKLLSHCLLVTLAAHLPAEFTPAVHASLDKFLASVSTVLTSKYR
UniProt P06280, sequence (P06280 whole entry, looked up): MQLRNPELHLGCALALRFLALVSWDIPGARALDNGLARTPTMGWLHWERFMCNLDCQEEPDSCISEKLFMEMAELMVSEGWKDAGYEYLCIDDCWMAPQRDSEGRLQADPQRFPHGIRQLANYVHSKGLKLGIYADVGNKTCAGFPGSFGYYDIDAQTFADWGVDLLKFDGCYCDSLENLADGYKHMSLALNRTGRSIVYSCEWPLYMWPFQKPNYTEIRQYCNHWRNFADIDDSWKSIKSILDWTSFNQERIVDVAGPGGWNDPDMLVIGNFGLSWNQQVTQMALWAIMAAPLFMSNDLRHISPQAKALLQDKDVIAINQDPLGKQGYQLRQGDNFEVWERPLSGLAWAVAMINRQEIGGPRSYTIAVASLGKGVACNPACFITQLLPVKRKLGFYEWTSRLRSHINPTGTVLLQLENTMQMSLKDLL
UniProt P36969, sequence (P36969 whole entry, looked up): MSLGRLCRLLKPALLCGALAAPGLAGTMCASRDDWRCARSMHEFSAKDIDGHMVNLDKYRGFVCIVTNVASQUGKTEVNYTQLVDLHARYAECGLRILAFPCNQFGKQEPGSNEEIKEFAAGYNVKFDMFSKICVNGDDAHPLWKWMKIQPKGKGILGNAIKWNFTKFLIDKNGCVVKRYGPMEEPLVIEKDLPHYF
UniProt Q9UKD1, sequence (Q9UKD1 whole entry, looked up): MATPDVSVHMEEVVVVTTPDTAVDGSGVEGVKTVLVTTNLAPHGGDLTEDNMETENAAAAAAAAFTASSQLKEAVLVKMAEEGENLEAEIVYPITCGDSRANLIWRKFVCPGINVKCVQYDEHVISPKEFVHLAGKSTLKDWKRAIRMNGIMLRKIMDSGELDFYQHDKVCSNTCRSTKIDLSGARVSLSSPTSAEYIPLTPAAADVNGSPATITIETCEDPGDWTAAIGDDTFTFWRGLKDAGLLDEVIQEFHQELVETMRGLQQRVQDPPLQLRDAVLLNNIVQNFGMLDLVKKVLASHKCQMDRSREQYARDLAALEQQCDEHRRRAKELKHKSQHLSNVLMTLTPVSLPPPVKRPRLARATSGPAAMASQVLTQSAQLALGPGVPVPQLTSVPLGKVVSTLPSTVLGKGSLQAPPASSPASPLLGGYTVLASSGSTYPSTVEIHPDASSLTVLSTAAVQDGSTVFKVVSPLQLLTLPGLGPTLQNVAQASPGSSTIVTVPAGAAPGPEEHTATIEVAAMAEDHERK
UniProt O76003, sequence (O76003 whole entry, looked up): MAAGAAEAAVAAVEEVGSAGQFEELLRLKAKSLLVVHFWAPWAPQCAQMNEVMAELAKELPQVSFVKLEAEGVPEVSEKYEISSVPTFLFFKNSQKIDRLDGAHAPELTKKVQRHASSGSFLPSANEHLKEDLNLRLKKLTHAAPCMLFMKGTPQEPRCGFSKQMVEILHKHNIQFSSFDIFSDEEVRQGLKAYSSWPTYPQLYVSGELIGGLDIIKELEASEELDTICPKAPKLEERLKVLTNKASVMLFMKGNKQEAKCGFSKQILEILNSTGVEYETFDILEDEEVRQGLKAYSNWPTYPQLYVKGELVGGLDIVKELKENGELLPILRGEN
UniProt Q03014, sequence (Q03014 whole entry, looked up): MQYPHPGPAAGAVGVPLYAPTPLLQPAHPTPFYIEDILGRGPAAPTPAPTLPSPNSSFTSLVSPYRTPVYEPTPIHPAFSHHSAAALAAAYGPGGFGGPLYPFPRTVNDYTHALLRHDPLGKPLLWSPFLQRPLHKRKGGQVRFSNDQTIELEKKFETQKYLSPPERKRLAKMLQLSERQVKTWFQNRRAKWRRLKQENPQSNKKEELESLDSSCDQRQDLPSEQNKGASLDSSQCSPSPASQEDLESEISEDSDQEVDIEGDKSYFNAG
UniProt Q7Z4H3, sequence (Q7Z4H3 whole entry, looked up): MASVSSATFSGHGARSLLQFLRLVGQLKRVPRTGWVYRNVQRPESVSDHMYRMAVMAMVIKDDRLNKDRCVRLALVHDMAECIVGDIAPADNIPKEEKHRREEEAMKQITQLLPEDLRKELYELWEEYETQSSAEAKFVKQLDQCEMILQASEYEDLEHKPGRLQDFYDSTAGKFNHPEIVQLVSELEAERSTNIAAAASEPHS

Row | Target | log2 fold change (IRAK-1-4 Inhibitor I) | log2 fold change (ibrutinib) | log2 fold change [1] | log2 fold change (ralimetinib) | log2 fold change [2] | log2 fold change [3] | log2 fold change [4] | log2 fold change (pinometostat) | log2 fold change [5] | log2 fold change [6] | log2 fold change [7] | log2 fold change [8] | log2 fold change [9] | log2 fold change [10] | log2 fold change (Nexturastat A) | log2 fold change (vemurafenib) | log2 fold change [11] | log2 fold change [12] | log2 fold change (givinostat) | log2 fold change (barasertib)
1 | HDGFL2 (UniProt Q7Z4V5) | 0.01 | -0.039 | 0.011 | -0.019 | 0.041 | -0.017 | -0.022 | -0.051 | 0.029 | -0.709 (active) | -0.281 (active) | 0 | -0.006 | 0.049 | 0.063 | -0.022 | 0.007 | -0.078 | 0.049 | 0.037
2 | FLNA (UniProt P21333) | -0.046 | -0.111 | 0.031 | 0.035 | -0.086 | -0.112 | 0.049 | 0.081 | -0.017 | -0.027 | -0.03 | -0.049 | 0.015 | 0.006 | 0.092 | 0.021 | 0.075 | 0.044 | 0.092 | 0.019
3 | IFI30 (UniProt P13284) | 0.157 | 0.049 | 0.088 | -0.05 | 0.063 | 0.087 | -0.012 | 0.019 | -0.008 | -0.099 | -0.043 | 0.043 | 0.018 | -0.046 | 0.056 | 0.056 | 0.183 | 0.034 | 0.018 | 0.028
4 | GUSB (UniProt P08236) | 0.037 | -0.016 | -0.075 | -0.013 | 0.011 | 0.025 | -0.005 | -0.032 | 0.174 | -0.077 | -0.013 | -0.014 | -0.027 | -0.073 | 0.277 | 0.06 | 0.03 | -0.038 | -0.501 (active) | -0.048
5 | HBA1 (UniProt P69905) | 0.002 | 0.007 | -0.03 | -0.037 | -0.035 | 0.094 | -0.056 | 0.025 | -0.019 | 0.127 | 0.021 | -0.068 | 0.071 | 0.018 | 0.015 | 0.137 | 0.037 | -0.038 | -0.061 | 0.072
6 | HNRNPF (UniProt P52597) | -0.143 | -0.023 | -0.1 | 0.098 | -0.086 | -0.279 (active) | 0.069 | 0.018 | 0.05 | -0.087 | 0.076 | -0.005 | -0.032 | -0.017 | 0.036 | 0.106 | 0.101 | 0.027 | 0.051 | 0.047
7 | GALNT1 (UniProt Q10472) | -0.106 | 0.023 | -0.002 | 0.101 | 0.018 | 0.048 | -0.141 | -0.025 | -0.001 | 0.021 | -0.004 | 0 | 0.03 | 0.067 | 0.001 | 0.02 | -0.021 | -0.055 | 0.003 | 0.007
8 | FKBP4 (UniProt Q02790) | 0 | -0.005 | -0.006 | -0.016 | -0.036 | -0.094 | 0.002 | -0.032 | -0.019 | 0.013 | 0.032 | -0.037 | 0.015 | 0.045 | -0.027 | 0.032 | 0.06 | -0.009 | 0.012 | 0.013
9 | GLA (UniProt P06280) | 0.034 | 0.026 | -0.031 | -0.05 | -0.052 | -0.199 | 0.015 | 0.02 | 0.052 | -0.051 | -0.016 | 0.027 | -0.001 | 0.011 | 0.005 | -0.009 | -0.038 | -0.039 | 0.04 | 0.005
10 | GLRX3 (UniProt O76003) | -0.03 | -0.015 | 0.02 | 0.002 | -0.027 | -0.024 | -0.033 | -0.033 | -0.021 | -0.025 | 0.007 | -0.033 | 0.02 | 0.028 | -0.049 | 0.024 | 0.139 | 0.014 | 0.01 | 0.054
11 | GTF3C5 isoform 3 (UniProt Q9Y5Q8) | -0.028 | 0.046 | 0.047 | 0.01 | -0.025 | -0.293 | 0.083 | 0.109 | 0.147 | -0.171 | 0.058 | -0.022 | 0.088 | 0.007 | 0.136 | 0.101 | 0.056 | 0.061 | 0.045 | 0.08
12 | GPX4 (UniProt P36969) | -0.026 | 0.065 | -0.005 | 0.01 | 0.003 | 0.099 | -0.462 (active) | -0.078 | 0.002 | 0.02 | -0.005 | -0.068 | 0.095 | 0.06 | -0.151 | -0.019 | 0.005 | -0.027 | -0.451 (active) | -0.012
13 | GMEB2 (UniProt Q9UKD1) | -0.021 | 0.061 | -0.022 | 0.018 | -0.158 | 0.006 | -0.128 | 0.145 | 0.004 | -0.367 (active) | 0.038 | -0.033 | 0.041 | -0.066 | 0.09 | 0.012 | 0.041 | -0.088 | 0.087 | 0.029
14 | HDDC2 (UniProt Q7Z4H3) | 0.04 | 0 | 0.052 | 0.085 | 0.003 | 0.074 | 0 | -0.076 | -0.006 | -0.007 | 0.009 | -0.03 | 0.014 | 0.029 | -0.139 | 0.004 | 0.034 | -0.018 | -0.067 | -0.022
15 | HHEX (UniProt Q03014) | 0.045 | 0.059 | 0.005 | -0.059 | -0.064 | -0.113 | 0.189 | -0.075 | 0.086 | -0.074 | -0.03 | 0.045 | -0.009 | -0.055 | 0.05 | -0.081 | 0 | 0.026 | -0.026 | -0.003
16 | IFRD1 (UniProt O00458) | 0.033 | 0.058 | 0.203 | -0.014 | -0.002 | -0.035 | 0.168 | -0.029 | -0.095 | -1.05 (active) | 0.123 | 0.033 | 0.098 | -0.04 | -0.103 | 0.001 | 0.058 | -0.111 | -0.154 | -0.079
